Records with an inconclusive call do not appear. Entries that show only a call come without a potency. Active and inactive are the calls of the source. The call rests on the fitted dose curve; in most records, active means well fitted curve in the direction sought with a large enough effect; inconclusive means small, poorly fitted or top-dose-only effect, or another doubt; inactive means no such curve, though single readings can be large; an effect the other way counts as inactive or inconclusive.
Key:
[1] = Quantitative High-Throughput drug screen in 47 multiple myeloma cell lines against the NCATS MIPE library collection: FR4_PLB cell viability assay (AID 1918924; further: nearly all actives have a fitted effect of over 35% in size)
Outline: (§1)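 Inhibition of cell viability is measured here. Each line was plated at 500 cells per well, treated with MIPE 4.0 drugs, kept 48 hours at 37C, then assayed for ATP content by CellTiter-Glo luminescence.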

[2] = Quantitative High-Throughput drug screen in 47 multiple myeloma cell lines against the NCATS MIPE library collection: Delta47_JCRB cell viability assay (AID 1918925; further: nearly all actives have a fitted effect of over 45% in size)
Outline: (§2)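 qHTS of the MIPE 4.0 collection: 500 myeloma cells/well, 48 h drug exposure at 37C in 5% CO2, then CellTiter-Glo for 5 min at room temperature before luminescence reading.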

[3] = Quantitative High-Throughput drug screen in 47 multiple myeloma cell lines against the NCATS MIPE library collection: ARD_JJKsccE7 cell viability assay (AID 1918929)
Outline: as §2

[4] = Quantitative High-Throughput drug screen in 47 multiple myeloma cell lines against the NCATS MIPE library collection: JIM1_ECACC cell viability assay (AID 1918964)
Outline: as §2

[5] = Quantitative High-Throughput drug screen in 47 multiple myeloma cell lines against the NCATS MIPE library collection: EJM_DSMZ cell viability assay (AID 1918926; further: nearly all actives have a fitted effect of over 30% in size)
Outline: as §2

[6] = Quantitative High-Throughput drug screen in 47 multiple myeloma cell lines against the NCATS MIPE library collection: AMO1_DSMZ cell viability assay (AID 1918927; further: nearly all actives have a fitted effect of over 30% in size)
Outline: as §2

[7] = Quantitative High-Throughput drug screen in 47 multiple myeloma cell lines against the NCATS MIPE library collection: ARP1_JJKsccF8 cell viability assay (AID 1918928; further: nearly all actives have a fitted effect of over 40% in size)
Outline: (§3)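 Myeloma cells, 500 per well, were exposed to MIPE 4.0 drugs by pin transfer for 48 h at 37 °C, 5% CO2. Viability was read as ATP luminescence with CellTiter-Glo, normalised to DMSO-only (100%) and medium-only (0%) wells.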

[8] = Quantitative High-Throughput drug screen in 47 multiple myeloma cell lines against the NCATS MIPE library collection: Karpas620_DSMZ cell viability assay (AID 1918959); further: nearly all actives have a fitted effect of over 30% in size
Outline: as §1

[9] = Quantitative High-Throughput drug screen in 47 multiple myeloma cell lines against the NCATS MIPE library collection: KMM1_JCRB cell viability assay (AID 1918960); further: nearly all actives have a fitted effect of over 30% in size
Outline: as §3

[10] = Quantitative High-Throughput drug screen in 47 multiple myeloma cell lines against the NCATS MIPE library collection: JIM3_ECACC cell viability assay (AID 1918963; further: nearly all actives have a fitted effect of over 35% in size)
Outline: as §1

[11] = Quantitative High-Throughput drug screen in 47 multiple myeloma cell lines against the NCATS MIPE library collection: Karpas417_ECACC cell viability assay (AID 1918961); settings: Karpas417 myeloma viability, CellTiter-Glo ATP luminescence, 48 h; viability (% of DMSO): at 45.8 µM (top of the series)
Outline: as §2

[12] = Quantitative High-Throughput drug screen in 47 multiple myeloma cell lines against the NCATS MIPE library collection: KHM11_PLB cell viability assay (AID 1918962); further: nearly all actives have a fitted effect of over 35% in size
Outline: as §1
Potency means the concentration at half of the fitted maximal effect.

SMILES | Potency [1] | Potency [2] | Potency [3] | Potency [4] | Potency [5] | Potency [6] | Potency [7] | Potency [8] | Potency [9] | Potency [10] | Potency [11] | Potency [12]
CC(=CC(=O)Nc1ccccc1C(=O)O)c1ccc2ccccc2c1 | inactive | 14.8 µM (active) | 14.8 µM (active) | 0.59 µM (active) | – | – | – | – | – | – | – | –
CN1[C@H]2CC(OC(=O)[C@@H](CO)c3ccccc3)C[C@H]1[C@H]1O[C@H]12 (stereo partly specified) | inactive | – | inactive | – | inactive | inactive | inactive | inactive | inactive | inactive | – | –
COc1cc(C)c(C=CC(C)=CC=CC(C)=CC(=O)O)c(C)c1C | inactive | – | inactive | inactive | – | inactive | inactive | 7.43 µM (active) | – | 0.166 µM (active) | inactive | –
O=C(O)C[C@H](O)C[C@H](O)C=Cc1c(C2CC2)nc2ccccc2c1-c1ccc(F)cc1 | 10.5 µM (active) | – | 4.18 µM (active) | 0.935 µM (active) | inactive | 9.35 µM (active) | – | – | 5.9 µM (active) | 14.8 µM (active) | – | 7.43 µM (active)
Cc1ccc(O)c(C(CCN(C(C)C)C(C)C)c2ccccc2)c1 (stereo unspecified) | inactive | – | inactive | – | 0.0017 µM (active) | inactive | – | inactive | inactive | inactive | – | –
COc1cc2c(cc1O)CCC1C2CC[C@@]2(C)C1CC[C@@H]2O (stereo partly specified) | 0.743 µM (active) | 2.64 µM (active) | inactive | – | – | – | – | – | – | 1.32 µM (active) | inactive | –
Cc1onc(-c2ccccc2)c1C(=O)N[C@@H]1C(=O)N2[C@@H](C(=O)O)C(C)(C)S[C@@H]12 | inactive | – | inactive | inactive | inactive | inactive | – | inactive | inactive | inactive | – | –
COc1cc(C=CC(=O)CC(=O)C=Cc2ccc(O)c(OC)c2)ccc1O | 10.8 µM (active) | – | 6.05 µM (active) | 3.4 µM (active) | 21.5 µM (active) | 5.4 µM (active) | 8.55 µM (active) | 3.4 µM (active) | 4.81 µM (active) | 4.81 µM (active) | 4.81 µM (active) | 6.05 µM (active)
CON=C(C(=O)N[C@@H]1C(=O)N2C(C(=O)O)=C(Cn3ccc(=N)n3CCO)CS[C@H]12)c1csc(N)n1 | inactive | – | inactive | inactive | inactive | inactive | – | inactive | inactive | inactive | – | inactive
COc1ccnc2[nH]cc(C(=O)C(=O)N3CCN(C(=O)c4ccccc4)C[C@@H]3C)c12 | inactive | – | – | – | inactive | inactive | 16.6 µM (active) | inactive | inactive | inactive | – | inactive
CN(N=O)C(=O)N[C@H]1C(O)OC(CO)[C@@H](O)[C@H]1O (stereo partly specified) | inactive | inactive | inactive | – | – | inactive | – | inactive | inactive | inactive | – | –
CC(C)OC(=O)[C@H](C)N[P@](=O)(OC[C@H]1O[C@@H](n2ccc(=O)[nH]c2=O)[C@](C)(F)[C@H]1O)Oc1ccccc1 | inactive | – | inactive | – | inactive | inactive | inactive | inactive | inactive | – | – | inactive
O=C(NCc1ccccc1)[C@H](Cc1ccccc1)NC(=O)[C@@H]1O[C@@H]1C(=O)NCCc1ccc(O)cc1 | inactive | – | – | 18.7 µM (active) | 0.0833 µM (active) | 20.9 µM (active) | – | 26.4 µM (active) | – | – | – | inactive
N#Cc1ccc(COC[C@H]2O[C@@H](n3c(NCc4ccc(Cl)c(Cl)c4)nc4c(N)ncnc43)[C@@H](O)[C@@H]2O)cc1 | 13.2 µM (active) | 16.6 µM (active) | 5.26 µM (active) | 3.72 µM (active) | – | – | 6.62 µM (active) | 0.418 µM (active) | 5.26 µM (active) | 14.8 µM (active) | – | –
C[C@H]1O[C@H](O[C@H]2[C@H](O)[C@@H](O)[C@@H](O[C@H]3[C@H](O)[C@@H](O)C(O)O[C@H]3CO)O[C@H]2CO)[C@H](O)[C@@H](O)[C@H]1N[C@H]1C=C(CO)[C@@H](O)[C@H](O)[C@@H]1O (stereo partly specified) | inactive | – | – | – | inactive | – | inactive | – | inactive | inactive | – | inactive
CON=C(C(=O)N[C@@H]1C(=O)N2C(C(=O)O)=C(CSC(=O)c3ccco3)CS[C@H]12)c1csc(N)n1 | inactive | – | – | – | inactive | inactive | – | inactive | inactive | – | – | –
COc1ccc2c(c1OC)C(=O)OC2[C@H]1c2c(cc3c(c2OC)OCO3)CCN1C (stereo partly specified) | 0.0526 µM (active) | – | 0.0743 µM (active) | 0.001 µM (active) | 2.09 µM (active) | 0.0743 µM (active) | 0.0526 µM (active) | 0.0264 µM (active) | 0.148 µM (active) | 0.0833 µM (active) | 2.09 µM (active) | –

— PubChem BioAssay (NCATS)
